VACV mCherry inh: vaccinia inhibition (mCherry reporter); Vaccinia virus mCherry reporter infection, fluorescence; Potency, µM (highest dose often 36.5 µM), inactives show top-dose activity change, negative = inhibition, most hits filed as inhibitors; hit rate 0.63% among 310,000; AID 720579; calls by dose curve; tested in A549 cells; note: potency is the fitted concentration of half-maximal effect; nearly all actives have a fitted effect of over 35% in size
Marburg entry inh: Marburg virus entry inhibition; Marburg virus pseudotyped entry inhibition, cell reporter; Potency, µM (series often up to 37.8 µM), without a hit: top-dose activity change, negative = inhibition, actives largely listed as inhibitors; hit rate 1.8% among 300,000; AID 540276; calls by dose curve; tested in HEK293 cells; note: potency is the fitted concentration of half-maximal effect
Vaccinia Venus: inhibitors of vaccinia virus (Venus reporter); Vaccinia virus Venus reporter expression, fluorescence; Potency, µM (highest dose often 36.5 µM), without a hit: at the highest dose activity change, negative = inhibition, usual class: inhibitors; hit rate 0.46% among 330,000; calls by dose curve; tested in A549 cells; note: potency is the fitted concentration of half-maximal effect; nearly all actives have a fitted effect of over 30% in size
LASV entry inh: Lassa virus entry inhibition; Lassa virus pseudotype entry inhibition, cell reporter; Potency, µM (doses to about 37.9 µM), without a hit: at the highest dose activity change, negative = inhibition, usual class: inhibitors; hit rate 1.2% among 300,000; AID 540256; calls by dose curve; tested in HEK293 cells; note: potency is the fitted concentration of half-maximal effect; nearly all actives have a fitted effect of over 50% in size
HCMV inh: inhibitors of human cytomegalovirus. HFF cells, HCMV-luciferase reporter, 72 h; hits give low values. activity change, negative = inhibition, % at 57.5 µM. hit rate 4.5% among 410,000. AID 1259415; in the data active = activity change below about -60%; inconclusive = no clear call, values can overlap the other calls; inactive = above about -39%
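HFF cells seeded 16 h at 37C, treated with compounds, infected with luciferase-reporter HCMV at MOI 1 PFU/cell; luciferase read at 72 h post infection, normalized to buffer-only and Salinomycin controls.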
FMDV antiviral: foot and mouth disease virus antiviral activity; FMDV antiviral cell-based qHTS; Potency, µM (series often up to 57.9 µM), inactives show at the highest dose activity change, negative = inhibition, usual class: inhibitors; hit rate 1.2% among 410,000; AID 1159524; calls by dose curve; tested in HEK293T cells; note: read-out not given here; potency is the fitted concentration of half-maximal effect; nearly all actives have a fitted effect of over 45% in size
* marks the source's active call; other numbers are inactive results; i = inactive; ? = inconclusive; . = no result given; [ ] = another dose, or the depositor's remark. In the library only some 6.5% were active in any assay of this set; here they are far more common. % is set by controls: 0 for no effect and ±100 for the full control effect.

SMILES | VACV mCherry inh | Marburg entry inh | Vaccinia Venus | LASV entry inh | HCMV inh | FMDV antiviral
CCN1C(=O)[C@@H]2[C@H]3[C@H](O)[C@H](O)CC(=NOCC[C@@H]4C=C[C@H](OC(C)=O)[C@@H](COC(C)=O)O4)[C@@H]3CC[C@H]2C1=O | . | -15%[14.2 µM] | . | . | . | .
C[N+]1(CC(=O)c2cccc([N+](=O)[O-])c2)CCOCC1 | -25% | . | -20% | . | . | .
O=C(CN1CCOCCOCCOCC1)Nc1ccccc1 | i | 5% | -4% | 11% | 41 | .
COc1ccc(-c2oc3cc(O)c(OC)c(O)c3c(=O)c2OC)cc1 | -23% | . | -17% | . | 109 | 44%
CC1(C)CC(=O)C=C(c2ccccc2-c2ccc3c(c2)OCO3)C1=O | . | . | . | . | 0 | .
O=[N+]([O-])c1ccc2nc(-c3ccccc3)cc(-c3ccccc3)c2c1 | -15% | ? | -6% | -2% | 36 | -8%
Cc1cc(C(=O)N2CCOc3ccc(CN4CCC(Oc5cccnc5)CC4)cc3C2)c(C)o1 | -9% | . | 3% | . | . | -23%
O=C(NC1CCCCCCC1)c1cc(COc2ccc3ncccc3c2)on1 | -25% | -19%[46.1 µM] | -18% | ? | ? | 3.5µM*
Cn1cccc1/C=C1\C(=O)NC(=O)N(Cc2ccccc2)C1=O | i | -10%[46.1 µM] | 0% | -18% | -65* | -17%
CN(C)/C=N/c1nc2c(ncn2C2CC(O)C(CO)O2)c(=O)[nH]1 (stereo not given) | -13% | . | 24% | . | . | .
COc1ccc(-n2c(C)c3c(C)nnc(C)c3c2C)cc1OC | ? | . | -26% | . | -60* | -1%
O=C(NC1CCCC1)C(c1ccc(F)cc1)N(Cc1ccc(F)cc1)C(=O)CCl (stereo not given) | -16% | -7% | -11% | -19% | -67* | ?
Cc1cc(-c2ccnc(-n3ncc(C(=O)N4CCCCC4c4cccnc4)c3C3CC3)n2)c(C)s1 (stereo not given) | 0% | . | -6% | . | . | 1%
Cc1ccc(C(=O)/C=C/c2cn(CC(O)CN3CCc4ccccc43)c3ccccc23)cc1 (stereo not given) | -14% | ? | -14% | ? | -74* | -5%
CC[Se]CC[C@@H](N)C(=O)O | . | -8% | . | . | . | .
Cn1cc(CN2CCCC(C(=O)Nc3ccc(-c4cccc(F)c4)cc3)C2)cn1 (stereo not given) | . | . | . | . | -72* | ?
Cn1c(O)c(C2=c3ccccc3=NC2=O)sc1=Nc1ccc(Cl)cc1 | . | ? | . | -13% | -67* | 19%
O=[N+]([O-])c1ccc(-c2nc(-c3cccs3)c(-c3cccs3)[nH]2)cc1 | 11µM* | ? | ? | ? | -18 | 25µM*
CCOc1ccc(-c2cnc(NCc3ccc(OC)cc3OC)n2C)cc1 | -10% | ? | -10% | ? | -28 | -25%
Cc1ccccc1NC(=O)Nc1nc(CN(C)C)cs1 | 6% | . | -4% | . | -9 | 1%
CC(C)(C)NC(=O)C(=O)NC(=O)c1c(F)cccc1Cl | -15% | 3%[46.1 µM] | -9% | 2%[46.1 µM] | -29 | -1%
COc1cc(C)c(C2NC(=O)c3ccccc3N2)cc1C (stereo not given) | ? | -6% | -29% | ? | 60 | 6%
O=C(Cn1c(-c2ccccc2)c[n+]2ccsc12)c1ccc([N+](=O)[O-])cc1 | . | ? | . | -17% | -99* | 0%
OCC1(Cc2cccc(C(F)(F)F)c2)CCN(Cc2cc(F)cc(F)c2)CC1 | -24% | ? | ? | ? | -62* | -9%
CCn1c(=O)c(C(=O)Nc2ccccn2)c(O)c2ccccc21 | -17% | 12%[46.1 µM] | 5% | 29%[46.1 µM] | 25 | -6%
SMILES | VACV mCherry inh | Marburg entry inh | Vaccinia Venus | LASV entry inh | HCMV inh | FMDV antiviral
CCC(C)(C)C1CCC(=NNc2nc3ccccc3[nH]2)CC1 (stereo not given) | . | ? | . | 8.2µM* | ? | -17%
Cc1ccc(C)c(SCC(=O)NNC(=O)c2csc(N3CCOCC3)n2)c1 | . | . | . | . | -62* | 2%
Cc1ccc(S(=O)(=O)CC(=O)Nc2nc3c(C)cccc3s2)cc1 | -9% | . | -6% | -13%[46.1 µM] | 0 | 2%
CCCCCCOC(=O)C(C#N)c1nc2ccccc2nc1N1CCN(CC)CC1 (stereo not given) | i | 4.6µM* | -13% | ? | -24 | -28%
Cc1cccnc1C(NC(=O)C1CCN(Cc2ccccc2)CC1)c1ccc(F)cc1 (stereo not given) | i | . | -8% | . | -62* | -10%
FC(F)(F)c1nnc(Nc2ccc(Cl)cc2)s1 | i[7.34 µM] | -10%[46.1 µM] | -13%[7.34 µM] | -34% | -38 | ?
COc1cccc(NC(=O)CSc2nc3ccccc3nc2N2CCOCC2)c1 | i | ? | -15% | 7.1µM* | ? | -19%
CN(C)CCCN(C(=O)CCc1ccccc1)c1nc2ccc(Br)cc2s1 | ? | ? | ? | ? | 0 | 25µM*
O=[N+]([O-])c1ccccc1/C=C1\C=Cc2ccccc21 | -13% | . | -9% | . | . | .
Cn1c(-c2cccc(C(F)(F)F)c2)cc2cnc(Nc3ccc(F)cc3)cc21 | . | . | . | . | -6 | .
COC(=O)c1nnc(C(=O)NCc2ccccc2)c2[nH]c3ccccc3c12 | . | -15%[14.2 µM] | . | . | . | .
Cc1cn2c(=O)cc(COC(=O)c3cccc(NC(=O)COc4ccc(Cl)cc4)c3)nc2s1 | -15% | . | -15% | ? | 3 | -2%
COc1ccc(NC(=O)c2c(C)nn(Cc3ccccc3)c2Cl)cc1S(=O)(=O)N1CCOCC1 | . | . | . | . | -72* | ?
C#CC[N+](CC)(CC)CC#Cc1ccccc1 | ? | 9% | -27% | 2% | 20 | -16%
CCOc1cccc2cc(-c3nc4sc5c(c4c(=O)[nH]3)CCC(C)C5)c(=O)oc12 (stereo not given) | -12% | . | 0% | 4%[46.1 µM] | -24 | -14%
COc1ccc2c(c1)cc1n2CCN=C1N | -23% | 10µM* | -21% | 2% | 12 | .
COc1ccc(N)cc1-n1c(C)ccc1C | ? | ? | -16% | -1%[46.1 µM] | -65* | 3%
COc1cccc(NS(=O)(=O)c2ccc3c(c2)CCCN3C(=O)C2CCC2)c1 | -27% | . | -15% | ? | -14 | -8%
Cc1cccc(NC(=O)Nc2ccc(C#N)cc2)n1 | ? | 1% | ? | . | -84* | 30%
CCc1ccc(OCC(=O)Nc2cc3oc4ccccc4c3cc2OC)c(Br)c1 | -16% | ? | 1% | -4%[46.1 µM] | 19 | -11%
COC(=O)c1sc(N2C(=O)c3oc4cc(C)c(C)cc4c(=O)c3C2c2ccccc2F)nc1C (stereo not given) | 6% | ? | -10% | 1%[46.1 µM] | -1 | -10%
Cn1c(N)c(C(=O)COC(=O)c2cc(S(=O)(=O)N3CCOCC3)ccc2F)c(=O)n(C)c1=O | -26% | 7.1µM* | ? | -29% | -24 | -29%
CCCCNC(=O)C1CCC(CNS(=O)(=O)c2ccc(Cl)cc2)CC1 (stereo not given) | 0% | . | -3% | 25%[46.1 µM] | -7 | -1%
COc1cc(C(=O)NCC(c2cccs2)N(C)C)cc(Cl)c1OC(C)C (stereo not given) | i | -38% | -24% | ? | -61* | 30%
CN(CCCNC(=O)c1cc2c(Cl)nc3ccccc3c2s1)Cc1ccccc1 | -1% | 10µM* | ? | ? | ? | -14%
